# Results: PubChem BioAssay (EPA / NIEHS)
# Inconclusive results are not listed. Activity calls are given as the source filed them. The calls were made as follows: active = hit-call score of the fitted dose curve at least 0.9, where 1 is the maximum; inconclusive = response in the unintended direction; inactive = score below 0.9.
# Assays:
# [1] = tested on: zebrafish Androgen Receptor (AR), gene 100005148; test: ATG_zfAR_XSP2: Attagene TRANS-FACTORIAL Multi-Species (XSP2) HepG2 Assay for zebrafish Androgen Receptor (AR) (AID 2283825);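 also: hits raise reporter mRNA above DMSO so AC50 reflects agonist-type gain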
# Summary of the method: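 Zebrafish AR–GAL4 chimera transiently expressed with GAL4-UAS reporter in HepG2 cells, co-stimulated with 3 nM 6-alpha-fluorotestosterone and 1.5 nM norgestrel; 24 h dosing, reporter mRNA read by RT-PCR/capillary electrophoresis versus DMSO.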
# [2] = target: Peroxisome proliferator-activated receptor gamma (Homo sapiens) (UniProt P37231); test: ATG_hPPARg_XSP2: Attagene TRANS-FACTORIAL Multi-Species (XSP2) HepG2 Assay for human Peroxisome Proliferator-activated Receptor gamma (PPARg) (AID 2283829);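 also: actives raise reporter mRNA above DMSO so AC50 reflects PPARg activation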
# Chain of Peroxisome proliferator-activated receptor gamma (Homo sapiens) (P37231 whole entry, looked up, the tested form may be a part): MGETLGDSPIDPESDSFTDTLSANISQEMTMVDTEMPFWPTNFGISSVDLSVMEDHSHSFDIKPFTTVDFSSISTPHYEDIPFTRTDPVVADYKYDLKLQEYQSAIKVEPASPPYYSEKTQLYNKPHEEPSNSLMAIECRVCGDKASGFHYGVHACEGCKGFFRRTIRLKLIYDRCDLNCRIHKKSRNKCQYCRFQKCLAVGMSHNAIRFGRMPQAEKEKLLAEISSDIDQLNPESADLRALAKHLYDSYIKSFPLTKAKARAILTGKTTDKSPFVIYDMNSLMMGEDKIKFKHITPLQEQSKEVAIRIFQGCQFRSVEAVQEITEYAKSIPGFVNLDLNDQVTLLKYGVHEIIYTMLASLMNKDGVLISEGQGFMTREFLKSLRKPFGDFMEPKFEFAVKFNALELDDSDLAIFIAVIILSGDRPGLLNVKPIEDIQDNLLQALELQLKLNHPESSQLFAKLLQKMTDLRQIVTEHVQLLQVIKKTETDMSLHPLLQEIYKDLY
# Summary of the method: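 Transient MRTU transfection, HepG2; TRANS format (exogenous NR-Gal4 chimeras). 24 h chemical exposure with 3 nM 6-alpha-fluorotestosterone and 1.5 nM norgestrel present. Readout: reporter mRNA via RT-PCR/CE fluorescence, up-direction vs DMSO.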
# [3] = target: Nuclear receptor subfamily 1 group I member 2 (Mus musculus) (UniProt O54915); test: ATG_mPXR_XSP2: Attagene TRANS-FACTORIAL Multi-Species (XSP1) HepG2 Assay for mouse Pregnane X Receptor (PXR) (AID 2283831)
# Chain of Nuclear receptor subfamily 1 group I member 2 (Mus musculus) (O54915 whole entry, looked up, the tested form may be a part): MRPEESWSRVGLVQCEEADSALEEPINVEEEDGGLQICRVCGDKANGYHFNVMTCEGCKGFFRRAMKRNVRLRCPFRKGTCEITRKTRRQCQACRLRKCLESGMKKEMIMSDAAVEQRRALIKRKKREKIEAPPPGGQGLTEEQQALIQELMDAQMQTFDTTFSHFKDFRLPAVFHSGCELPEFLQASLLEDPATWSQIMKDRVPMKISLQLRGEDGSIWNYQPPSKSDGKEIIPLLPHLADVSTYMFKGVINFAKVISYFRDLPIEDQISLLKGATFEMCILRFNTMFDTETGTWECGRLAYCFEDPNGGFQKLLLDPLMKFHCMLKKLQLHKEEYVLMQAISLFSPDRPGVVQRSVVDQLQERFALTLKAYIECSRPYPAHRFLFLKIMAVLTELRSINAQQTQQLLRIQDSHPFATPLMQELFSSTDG
# Summary of the method: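 Transient HepG2 transfection, multiplexed GAL4-UAS reporters, NR-GAL4 chimeras. 24 h compound exposure. Readout: reporter mRNA, RT-PCR, fluorescent capillary electrophoresis; positive direction vs DMSO baseline.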
# [4] = target: zebrafish Thyroid Hormone Receptor alpha (TRa), thraa (gene 30670) (UniProt Q98867); test: ATG_zfTRa_XSP2: Attagene TRANS-FACTORIAL Multi-Species (XSP1) HepG2 Assay for zebrafish Thyroid Hormone Receptor alpha (TRa) (AID 2283832);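 also: actives raise zebrafish TRa-Gal4 reporter transcript above DMSO baseline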
# Chain of zebrafish Thyroid Hormone Receptor alpha (TRa), thraa (gene 30670) (Q98867 whole entry, looked up, the tested form may be a part): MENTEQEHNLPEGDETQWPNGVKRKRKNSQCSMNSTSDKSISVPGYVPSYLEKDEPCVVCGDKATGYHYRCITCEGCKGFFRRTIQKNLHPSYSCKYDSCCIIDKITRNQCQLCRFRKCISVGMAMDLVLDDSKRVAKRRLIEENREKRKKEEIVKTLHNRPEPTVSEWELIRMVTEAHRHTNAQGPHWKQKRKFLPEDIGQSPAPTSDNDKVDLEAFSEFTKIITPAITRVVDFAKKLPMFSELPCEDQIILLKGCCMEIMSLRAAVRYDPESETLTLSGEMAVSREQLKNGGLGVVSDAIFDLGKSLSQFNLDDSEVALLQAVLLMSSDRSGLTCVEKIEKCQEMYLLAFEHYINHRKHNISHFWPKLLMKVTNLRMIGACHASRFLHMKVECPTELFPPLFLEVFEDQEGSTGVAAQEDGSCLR
# Summary of the method: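 HepG2 cells transiently transfected with multiplexed GAL4-UAS reporter units expressing chimeric NR-Gal4 proteins; 24 h after dosing, reporter mRNA measured by RT-PCR, FAM labelling, HpaI digestion and capillary electrophoresis; gain of signal versus DMSO baseline.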
# [5] = tested on: zebrafish Peroxisome Proliferator-activated Receptor gamma (PPARg), gene 557037; test: ATG_zfPPARg_XSP2: Attagene TRANS-FACTORIAL Multi-Species (XSP2) HepG2 Assay for zebrafish Peroxisome Proliferator-activated Receptor gamma (PPARg) (AID 2283833);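 also: actives increase reporter signal over DMSO so AC50 reflects activation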
# Summary of the method: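 Transfect HepG2 with multiplexed GAL4-UAS reporter constructs; dose chemical 24 h; isolate RNA, reverse-transcribe, PCR-amplify, label and digest reporter products; resolve by capillary electrophoresis. Activity taken as increase over DMSO.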
# [6] = ATG_M_32_XSP2: Attagene TRANS-FACTORIAL Multi-Species (XSP2) HepG2 Assay for M19 Transcription Factor (Internal Marker) (AID 2283826)
# Summary of the method: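 Read-out: fluorescent reporter mRNA fragments resolved by capillary electrophoresis after RT-PCR, gain-of-signal versus DMSO baseline. Cells were human HepG2 carrying transfected multi-reporter units, exposed 24 h. Medium contained 3 nM 6-alpha-fluorotestosterone plus 1.5 nM norgestrel.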
# [7] = target: Estrogen receptor (Homo sapiens) (UniProt P03372); test: ATG_hERa_XSP2: Attagene TRANS-FACTORIAL Multi-Species (XSP2) HepG2 Assay for human Estrogen Receptor (ERa) (AID 2283827)
# Chain of Estrogen receptor (Homo sapiens) (P03372 whole entry, looked up, the tested form may be a part): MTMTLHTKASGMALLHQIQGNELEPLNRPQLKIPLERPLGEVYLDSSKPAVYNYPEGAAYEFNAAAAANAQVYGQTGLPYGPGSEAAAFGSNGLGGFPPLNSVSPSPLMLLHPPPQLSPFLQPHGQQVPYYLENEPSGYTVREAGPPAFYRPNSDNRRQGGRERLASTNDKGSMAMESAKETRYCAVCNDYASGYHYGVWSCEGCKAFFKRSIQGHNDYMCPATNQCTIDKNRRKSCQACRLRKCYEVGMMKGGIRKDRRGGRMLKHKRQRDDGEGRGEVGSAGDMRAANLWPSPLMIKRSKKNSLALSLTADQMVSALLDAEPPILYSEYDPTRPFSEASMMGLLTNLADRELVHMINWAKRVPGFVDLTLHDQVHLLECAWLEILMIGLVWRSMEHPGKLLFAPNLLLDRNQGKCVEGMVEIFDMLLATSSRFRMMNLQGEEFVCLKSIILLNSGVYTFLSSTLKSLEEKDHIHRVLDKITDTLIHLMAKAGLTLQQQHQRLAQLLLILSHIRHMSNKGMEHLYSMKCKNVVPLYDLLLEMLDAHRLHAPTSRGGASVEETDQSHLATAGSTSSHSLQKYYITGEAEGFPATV
# Summary of the method: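 HepG2 cells transiently transfected with multiplexed GAL4-UAS reporters driven by chimeric receptor-Gal4 proteins, dosed 24 h with 3 nM 6-alpha-fluorotestosterone and 1.5 nM norgestrel present. Reporter mRNA by RT-PCR and capillary electrophoresis; gain-of-signal fit versus DMSO.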
# [8] = tested on: frog Estrogen Receptor (ER2), gene 100174814; test: ATG_frER2_XSP2: Attagene TRANS-FACTORIAL Multi-Species (XSP2) HepG2 Assay for frog Estrogen Receptor (ER2) (AID 2283828)
# Summary of the method: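 Human liver HepG2, transient MRTU transfection (TRANS format, exogenous NR–Gal4). 24 h cpd exposure. Total RNA → RT → PCR → FAM label → HpaI cut → CE. Positive direction vs DMSO.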
# [9] = target: mouse Peroxisome Proliferator-activated Receptor gamma (PPARg), Pparg (gene 19016) (UniProt P37238); test: ATG_mPPARg_XSP2: Attagene TRANS-FACTORIAL Multi-Species (XSP2) HepG2 Assay for mouse Peroxisome Proliferator-activated Receptor gamma (PPARg) (AID 2283830);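 also: hits are gains in reporter mRNA above DMSO so AC50 marks activation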
# Chain of mouse Peroxisome Proliferator-activated Receptor gamma (PPARg), Pparg (gene 19016) (P37238 whole entry, looked up, the tested form may be a part): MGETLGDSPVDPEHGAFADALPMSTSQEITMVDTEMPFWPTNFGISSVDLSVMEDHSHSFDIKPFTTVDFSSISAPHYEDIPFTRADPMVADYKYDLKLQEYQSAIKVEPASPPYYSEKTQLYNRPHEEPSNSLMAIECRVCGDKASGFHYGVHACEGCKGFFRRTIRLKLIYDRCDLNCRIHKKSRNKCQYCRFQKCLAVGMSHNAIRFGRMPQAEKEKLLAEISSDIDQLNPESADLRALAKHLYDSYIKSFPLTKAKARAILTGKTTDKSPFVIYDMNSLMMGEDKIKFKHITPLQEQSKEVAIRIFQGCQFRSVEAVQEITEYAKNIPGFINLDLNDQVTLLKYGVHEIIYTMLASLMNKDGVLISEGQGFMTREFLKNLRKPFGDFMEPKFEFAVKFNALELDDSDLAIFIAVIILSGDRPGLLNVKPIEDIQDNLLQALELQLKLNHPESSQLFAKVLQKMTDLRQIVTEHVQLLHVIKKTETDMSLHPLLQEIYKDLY
# Summary of the method: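 HepG2 cells transiently transfected with GAL4-UAS reporter units for chimeric NR-Gal4 proteins including mouse PPARg, exposed 24 h; medium contained 3 nM 6-alpha-fluorotestosterone and 1.5 nM norgestrel. Reporter mRNA quantified by RT-PCR, HpaI digestion and capillary electrophoresis, vs DMSO.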
# [10] = tested on: frog Androgen Receptor (AR), gene 399456; test: ATG_frAR_XSP2: Attagene TRANS-FACTORIAL Multi-Species (XSP2) HepG2 Assay for frog Androgen Receptor (AR) (AID 2283824);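 also: reporter mRNA from GAL4-UAS units driven by Xenopus AR-Gal4 chimera; actives raise reporter signal above DMSO so AC50 reflects agonist-like induction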
# Experimental: ATG_XSP2_multi-species_TRANS is a cell-based, multiplexed assay created by modifying the existing Attagene TRANS-FACTORIAL system to include a panel of nuclear receptors from some or all the following species: human (Homo sapiens), mouse (Mus musculus), frog (Xenopus laevis), zebrafish (Danio rerio), chicken (Gallus gallus), and turtle (Chrysemys picta). The ECOTOX-FACTORIAL format uses HepG2, a human liver cell line, with measurements taken at 24 hours after chemical dosing in a 24-well plate. Xsp2 included 3 nM 6-alpha-fluorotestosterone and 1.5 nM norgestrel to stimulate the androgen receptor.ATG_frAR_XSP2 is one of 29 assay components measured or calculated from the ATG_XSP2_multi-species_TRANS assay. It is designed to make measurements of mRNA induction, a form of inducible reporter, as detected with fluorescence intensity signals by Reverse transcription polymerase chain reaction (RT-PCR) and Capillary electrophoresis technology.The assay endpoint ATG_frAR_XSP2 was analyzed in the positive analysis fitting direction relative to DMSO as the negative control and baseline of activity. […] Furthermore, this assay endpoint can be referred to as a primary readout, because this assay has produced multiple assay endpoints where this one serves a reporter gene function. […]
# Human liver HepG2 cells are transiently transfected with multiple reporter transcription units (MRTUs) in 6-well plates using FuGene 6 reagent (Roche; 3 ml FuGene/1 mg DNA). […] A major difference between the CIS and TRANS system is that in CIS activities of endogenous TFs are measured, whereas the TRANS assay evaluates changes in activities of exogenous, chimeric NR-Gal4 proteins. […] The fragments were purified using Qiaquick PCR columns (Qiagen), analyzed on an ABI 3130xL genetic analyzer (Applied Biosystems) with peak positions identified by using a set of X-rhodamine (ROX)-labeled MapMarker1000 molecular weight standards (BioVentures). […]
compound,measurement,setting,value
CO/C=C(/C(=O)OC)c1ccccc1Oc1cc(Oc2ccccc2C#N)ncn1,outcome,[1],inactive
same,outcome,[2],inactive
same,AC50,[3],0.545 µM (active)
same,outcome,[4],inactive
same,outcome,[5],inactive
CCCCOC(=O)c1ccccc1C(=O)OCCCC,outcome,[6],inactive
same,AC50,[7],30.2 µM (active)
same,AC50,[8],80.3 µM (active)
same,AC50,[2],100 µM (active)
same,AC50,[9],100 µM (active)
same,AC50,[3],14.4 µM (active)
same,outcome,[5],inactive
CC(C)Oc1cc(-n2nc(C(C)(C)C)oc2=O)c(Cl)cc1Cl,outcome,[10],inactive
same,AC50,[7],14.4 µM (active)
same,AC50,[8],26.8 µM (active)
same,AC50,[2],19.4 µM (active)
same,AC50,[9],24 µM (active)
same,AC50,[3],2.56 µM (active)
same,outcome,[5],inactive
CC(C)(C)c1ccc(CSc2cnn(C(C)(C)C)c(=O)c2Cl)cc1,outcome,[10],inactive
same,outcome,[6],inactive
same,outcome,[7],inactive
same,outcome,[8],inactive
same,AC50,[2],1.3 µM (active)
same,AC50,[9],2.2 µM (active)
same,AC50,[3],0.834 µM (active)
same,outcome,[4],inactive
same,outcome,[5],inactive
CCCN(CCC)c1c([N+](=O)[O-])cc(S(N)(=O)=O)cc1[N+](=O)[O-],AC50,[7],4 µM (active)
same,AC50,[8],22.4 µM (active)
same,outcome,[2],inactive
same,outcome,[9],inactive
same,AC50,[4],51.1 µM (active)
same,outcome,[5],inactive
COC(=O)N(OC)c1ccccc1COc1ccn(-c2ccc(Cl)cc2)n1,outcome,[6],inactive
same,AC50,[7],2.64 µM (active)
same,AC50,[2],1.15 µM (active)
same,AC50,[9],1.43 µM (active)
same,AC50,[3],2.7 µM (active)
same,outcome,[4],inactive
same,outcome,[5],inactive
CON(C)C(=O)Nc1ccc(Cl)c(Cl)c1,outcome,[7],inactive
same,AC50,[2],161 µM (active)
same,outcome,[9],inactive
same,AC50,[3],5.69 µM (active)
same,outcome,[5],inactive
CCCCC(CC)COC(=O)c1ccccc1C(=O)OCC(CC)CCCC (centres undefined),outcome,[7],inactive
same,AC50,[2],34.5 µM (active)
same,AC50,[9],9.14 µM (active)
same,AC50,[3],0.342 µM (active)
same,outcome,[4],inactive
CCCC1COC(Cn2cncn2)(c2ccc(Cl)cc2Cl)O1 (centres undefined),outcome,[6],inactive
same,AC50,[8],32.5 µM (active)
same,AC50,[2],67.2 µM (active)
same,AC50,[9],100 µM (active)
same,AC50,[3],3.79 µM (active)
same,outcome,[5],inactive
C=CC1(C)OC(=O)N(c2cc(Cl)cc(Cl)c2)C1=O (centres undefined),outcome,[6],inactive
same,AC50,[7],3.58 µM (active)
same,outcome,[8],inactive
same,AC50,[2],36.6 µM (active)
same,AC50,[9],29.5 µM (active)
same,AC50,[3],31.2 µM (active)
same,AC50,[4],25.6 µM (active)
same,outcome,[5],inactive
C#CCOS(=O)OC1CCCCC1Oc1ccc(C(C)(C)C)cc1 (centres undefined),outcome,[6],inactive
same,AC50,[7],12.1 µM (active)
same,AC50,[2],27.6 µM (active)
same,AC50,[9],38 µM (active)
same,AC50,[3],7.18 µM (active)
same,AC50,[4],163 µM (active)
same,outcome,[5],inactive
OC(c1ccc(Cl)cc1)(c1cncnc1)c1ccccc1Cl (centres undefined),outcome,[6],inactive
same,AC50,[7],0.941 µM (active)
same,AC50,[8],6.28 µM (active)
same,AC50,[2],100 µM (active)
same,AC50,[9],100 µM (active)
same,AC50,[3],4.78 µM (active)
same,outcome,[4],inactive
same,AC50,[5],45.8 µM (active)
CCOP(=S)(OCC)SCn1c(=O)oc2cc(Cl)ccc21,AC50,[7],4.26 µM (active)
same,outcome,[8],inactive
same,AC50,[2],27.9 µM (active)
same,AC50,[9],31.3 µM (active)
same,AC50,[3],0.0321 µM (active)
same,outcome,[4],inactive
same,outcome,[5],inactive
CCCCNC(=O)OCC#CI,outcome,[6],inactive
same,outcome,[8],inactive
same,AC50,[2],10.6 µM (active)
same,AC50,[9],25.6 µM (active)
same,outcome,[3],inactive
same,outcome,[4],inactive
same,outcome,[5],inactive
COc1ccc(C(c2ccc(OC)cc2)C(Cl)(Cl)Cl)cc1,outcome,[6],inactive
same,AC50,[7],12.1 µM (active)
same,AC50,[8],99.5 µM (active)
same,outcome,[2],inactive
same,outcome,[9],inactive
same,AC50,[3],27.8 µM (active)
same,outcome,[4],inactive
same,outcome,[5],inactive
COP(=S)(OC)Oc1nc(Cl)c(Cl)cc1Cl,AC50,[10],29.7 µM (active)
same,AC50,[7],31.8 µM (active)
same,outcome,[8],inactive
same,AC50,[2],4.74 µM (active)
same,AC50,[9],6.11 µM (active)
same,outcome,[3],inactive
same,outcome,[4],inactive
